Activity calls are given as the source filed them. Rule for the calls: active = hit-call score of the fitted dose curve at least 0.9, where 1 is the maximum; inactive = score below 0.9.

The assay is described as follows: Tanguay_ZF_120hpf_MORT: Oregon State University Tanguay Lab 120 Hour Post-fertilization zebrafish Assay for Mortality (AID 2284399). As for the experimental part: Tanguay_ZF_120hpf is a whole embryo, multiplexed endpoint assay using zebrafish larvae exposed for 120 hours post fertilization on a 96-well plate.Tanguay_ZF_120hpf_MORT is one of one assay component(s) measured or calculated from the Tanguay_ZF_120hpf assay. It is designed to make measurements of zebrafish development as detected with brightfield microscopy of developing zebrafish embryos.Data from the assay component Tanguay_ZF_120hpf_MORT was analyzed into 1 assay endpoints. This assay endpoint, Tanguay_ZF_120hpf_MORT, was analyzed in the positive analysis fitting direction relative to DMSO as the negative control and baseline of activity. Using a type of viability reporter, gain-of-signal activity can be used to understand changes in developmentals as they relate to the whole embryo. To generalize the intended target to other relatable targets, this assay endpoint is annotated to the zebrafish development intended target family, where the subfamily is embryonic mortality.
Zebrafish husbandry: Tropical 5D wild-type adult zebrafish were housed in at an approximate density of 1000 per 100 gallon tank at the Sinnhuber Aquatic Research Laboratory, Oregon State University, Corvallis, OR. Each tank was kept at standard laboratory conditions of 28C on a 14-h light/10-h dark photoperiod in fish water consisting of reverse osmosis water supplemented with a commercially available salt (Instant Ocean). Spawning funnels were placed into the tanks the night prior, and embryos were collected and staged. To increase bioavailability, the chorion was enzymatically removed using pronase (63.6mg/ml, >/= 3.5U/mg, Sigma-Aldrich: P5147) at 4 hours post fertilization (hpf) using a custom automated dechorionator.Chemical exposures: Six hpf dechorionated embryos were placed 1 embryo per well in a 96-well plate prefilled with 90 ul of EM using automated embryo placement systems (AEPS). Ten microliters of each row of dilution plate 2 was added to 2 exposure plates. The final DMSO concentration used was 0.64% (vol/vol). Thirty-two embryos were also exposed to 5uM trimethyltin chloride (positive control). Plates were sealed to prevent evaporation and foil covered to reduce light exposure and kept in a 28C incubator. Embryos were statically exposed until 120 hpf. At 24 hpf, embryos were assessed for photomotor response using a custom photomotor response analysis tool (PRAT) and for developmental toxicity endpoints (MO24: mortality at 24 hpf, DP: developmental progression, SM: spontaneous movement, and NC: notochord distortion). At 120 hpf, locomotor activity was measured using Viewpoint Zebralab and assessed for 13 endpoints. Zebrafish acquisition and analysis program (ZAAP), a custom program designed to inventory, acquire, and manage zebrafish data, was used to collect developmental endpoints as either present or absent (i.e., binary responses were recorded). If mortality occurred for an embryo (at either 24 or 120 hpf), the non-mortality endpoints were not measured.
In the case of `O=C(O)C(F)(OC(F)(F)C(F)(F)C(F)(F)F)C(F)(F)F` (centres undefined), the result was inactive.

Turning to `OCC(F)(F)OC(F)(F)C(F)(F)OC(F)(F)C(F)(F)OC(F)(F)F`, the call was inactive.

Regarding `C=CC(=O)OCC(F)(F)C(F)F`, the AC50 is 64 µM (active).

As to `FC(F)(F)C(F)(C(F)(F)F)C(F)(F)C(F)(F)CC1CO1` (centres undefined), the result was inactive.

On to `NC(=O)C(F)(F)C(F)(F)F`, for which the outcome was inactive.

As for `OCC(F)(F)OC(F)(F)C(F)(F)OC(F)(F)C(F)(F)OC(F)(F)CO`, the AC50 was 57.6 µM (active).

Take `O=C(O)C(F)(F)C(F)(F)C(=O)O`: the result was inactive.

Take `O=C(O)C(F)(F)OC(F)(F)C(F)(F)OC(F)(F)F`: the outcome was inactive.

In the case of `CC(O)C(F)(F)C(F)(F)F` (centres undefined), the compound was called inactive.

With `OCC(F)(F)OC(F)(F)C(F)(F)OC(F)(F)CO`, the call was inactive.

Regarding `O=C(O)C(F)(F)OC(F)(F)C(F)(F)OC(F)(F)C(=O)O`, the compound was called inactive.

Consider `O=C(O)C=CC(F)(C(F)(F)F)C(F)(F)F`, for which the compound was called inactive.

`COC(=O)C(F)(F)C(F)(F)OC(F)(C(F)(F)F)C(F)(F)OC(F)=C(F)F` (centres undefined): the AC50 is 22.2 µM (active).

With `O=S(=O)(F)C(F)(F)C(F)(F)C(F)(F)C(F)(F)C(F)(F)C(F)(F)C(F)(F)C(F)(F)F`, the compound was classed as inactive.

Source of the values: PubChem BioAssay (EPA / NIEHS).
